Dicer inh – blocks human Dicer maturation of pre-miR-21; z-score at 25 µM; cat-ELCCA pre-miR-21 Dicer processing, chemiluminescence; stronger effect = higher value; 47,000 tested, 6% active; in the data active means z-score above about 3, passing the limit was not always enough;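 further: higher signal means more uncleaved substrate so more Dicer inhibition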
Target sequence (Q9UPY3 whole entry, looked up): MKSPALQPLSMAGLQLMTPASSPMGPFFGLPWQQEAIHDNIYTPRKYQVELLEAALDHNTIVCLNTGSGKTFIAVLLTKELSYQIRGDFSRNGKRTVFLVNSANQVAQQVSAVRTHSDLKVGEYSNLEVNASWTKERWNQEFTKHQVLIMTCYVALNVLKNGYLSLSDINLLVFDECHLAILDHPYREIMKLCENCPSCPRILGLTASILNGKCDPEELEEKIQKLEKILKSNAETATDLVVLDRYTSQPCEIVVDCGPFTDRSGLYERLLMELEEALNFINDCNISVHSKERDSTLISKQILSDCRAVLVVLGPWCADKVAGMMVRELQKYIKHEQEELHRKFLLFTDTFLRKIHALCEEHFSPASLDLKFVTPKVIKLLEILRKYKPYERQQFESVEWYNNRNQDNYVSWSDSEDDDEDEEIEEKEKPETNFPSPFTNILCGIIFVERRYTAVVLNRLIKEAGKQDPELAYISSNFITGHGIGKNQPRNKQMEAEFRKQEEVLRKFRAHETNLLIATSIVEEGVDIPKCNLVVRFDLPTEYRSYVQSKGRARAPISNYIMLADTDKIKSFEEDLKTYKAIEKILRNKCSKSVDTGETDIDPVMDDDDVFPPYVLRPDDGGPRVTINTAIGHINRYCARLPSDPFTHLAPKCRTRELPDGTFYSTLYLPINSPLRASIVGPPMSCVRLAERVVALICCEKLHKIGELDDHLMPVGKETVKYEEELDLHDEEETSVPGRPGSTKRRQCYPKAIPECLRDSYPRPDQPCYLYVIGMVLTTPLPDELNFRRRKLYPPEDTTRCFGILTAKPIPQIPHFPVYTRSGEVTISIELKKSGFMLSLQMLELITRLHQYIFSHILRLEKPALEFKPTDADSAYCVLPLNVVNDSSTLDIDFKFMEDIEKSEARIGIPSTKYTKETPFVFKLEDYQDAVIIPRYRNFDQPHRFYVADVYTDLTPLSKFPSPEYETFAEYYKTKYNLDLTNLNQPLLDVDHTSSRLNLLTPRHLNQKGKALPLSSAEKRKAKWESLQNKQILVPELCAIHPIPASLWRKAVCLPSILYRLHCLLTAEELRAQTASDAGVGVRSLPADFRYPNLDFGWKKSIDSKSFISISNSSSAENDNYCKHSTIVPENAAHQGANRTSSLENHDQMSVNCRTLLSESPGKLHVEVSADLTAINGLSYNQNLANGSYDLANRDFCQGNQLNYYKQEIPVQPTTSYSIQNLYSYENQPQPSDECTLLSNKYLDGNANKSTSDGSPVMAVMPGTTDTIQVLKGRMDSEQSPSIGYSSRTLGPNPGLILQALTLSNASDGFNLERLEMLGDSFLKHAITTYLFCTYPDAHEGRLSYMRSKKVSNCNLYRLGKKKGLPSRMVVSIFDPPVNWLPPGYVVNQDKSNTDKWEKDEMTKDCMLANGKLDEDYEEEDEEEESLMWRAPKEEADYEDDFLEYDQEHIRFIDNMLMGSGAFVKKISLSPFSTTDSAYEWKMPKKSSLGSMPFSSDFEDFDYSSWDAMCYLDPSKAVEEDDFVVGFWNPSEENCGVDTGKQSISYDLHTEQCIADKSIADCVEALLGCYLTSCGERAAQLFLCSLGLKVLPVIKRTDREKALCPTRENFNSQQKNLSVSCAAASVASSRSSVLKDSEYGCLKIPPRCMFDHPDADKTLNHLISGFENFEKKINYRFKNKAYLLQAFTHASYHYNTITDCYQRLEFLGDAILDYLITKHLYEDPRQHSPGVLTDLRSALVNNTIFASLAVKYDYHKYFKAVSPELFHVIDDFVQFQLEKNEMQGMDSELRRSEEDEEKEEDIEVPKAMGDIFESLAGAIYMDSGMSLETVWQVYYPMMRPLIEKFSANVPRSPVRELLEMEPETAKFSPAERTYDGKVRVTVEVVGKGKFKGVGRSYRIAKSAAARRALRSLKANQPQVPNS
Each line names hits and unclear results; the compound was inactive in the other large screens. Only a selection was taken, and hits are over-represented in it overall.

CCNC(=O)C(C)NC(=O)OC(C)(C)C (stereo not given)	none
O=C(NCc1ccccc1)N/N=C/c1cccs1	none
Cc1ccc(-c2cc(Cc3cccn3-c3ccc(Cl)cc3)c(=O)[nH]n2)cc1	Dicer inh 3.8
Cc1c(CNC(=O)c2cnn3c2NC(c2ccc(Br)cc2)CC3C(F)(F)F)cnn1C (stereo not given)	none
Cc1csc(NS(=O)(=O)c2ccc(Cl)cc2)c1-c1nc2ccccc2s1	Dicer inh 4.2
Cc1ccccc1NC(=S)NNC(=O)c1ccccc1Cl	none
Cc1nc(COc2ccccc2Cl)sc1-c1ccnc(SCC(=O)c2cccc([N+](=O)[O-])c2)n1	none
CCOC(=O)Cn1c(C)nc2ccccc21	Dicer inh 4.7
CC(C)c1ccc(C(=O)CC2(O)C(=O)Nc3ccccc32)cc1 (stereo not given)	none
CCCCc1c(C)nc(SCc2c(F)cccc2Cl)[nH]c1=O	none
CCOC(=O)c1sc(NC(=O)C(C)(C)C)c(C(=O)OCC)c1C	none
CCOC(=O)c1[nH]c(Cc2[nH]c(C(=O)OCC)c(C)c2C)c(C)c1C	none
O=C(Nc1cc(C(F)(F)F)cc(C(F)(F)F)c1)Nc1c(Br)cc(Br)cc1-c1nn[nH]n1	none
Cc1cc(C)nc(SCCC(=O)O)n1	Dicer inh 3.2
CCOC(=O)NNC(=S)Nc1ccccc1	none
CC(C)c1nc2sc3c(NCCCN(C)C)ncnc3c2c2c1CCCC2	none
CCn1c(C(=O)OC)cc(=O)c2cc(OC)ccc21	none
COC(=O)CN1C(=O)Nc2ccc(Br)cc2C1c1ccccc1 (stereo not given)	none
O=C(Nc1ccc2oc(-c3ccccc3F)nc2c1)c1ccc([N+](=O)[O-])o1	none
CC(C)(O)C#Cc1ccc(/C=N/Nc2ncc(Cl)cc2C(F)(F)F)cc1	none
COc1cc(OC)cc(-c2nc3ccc(Br)cc3c(=O)o2)c1	none
COc1ccc2c(c1)C(C)=CC(C)(C)N2C(=O)CSc1nnc(C)s1	none
CC(C(=O)NNS(=O)(=O)c1ccc(Cl)cc1)n1nnc(-c2cc(C(F)(F)F)cc(C(F)(F)F)c2)n1 (stereo not given)	none
COc1cccc(C=NCCCC2C=NNC2=O)c1O (stereo not given)	Dicer inh 5.2
C=CCOc1cccc(C2c3c(oc4ccc(F)cc4c3=O)C(=O)N2Cc2ccc3c(c2)OCO3)c1 (stereo not given)	none
CCOCCOC(=O)COc1ccc2c(=O)c(-c3ccc(Cl)cc3)coc2c1	Dicer inh 3.5
Cn1cc(/C(N)=N/O)c(=O)n(Cc2ccccc2)c1=O	Dicer inh 7
Clc1ccc(-c2nc3cc(CN4CCCCC4)ccc3o2)cc1	Dicer inh 4.3
COC(=O)C(CC(C)C)NC(=O)CSc1nnc(C)c(=O)[nH]1 (stereo not given)	none
O=C(O)c1cccc2cccc(-c3cccc4cccc(C(=O)O)c34)c12	none
COc1ccccc1NC(=O)Nc1nnc(COc2ccccc2F)s1	Dicer inh 4.8
CC(C)CCC(O)(CCN1CCCCC1)c1ccccc1 (stereo not given)	none
Cc1ccc(Cc2c(C)[nH]c3[nH]n(-c4ccccc4)c(=O)c3c2=O)cc1	none
Cc1cc(C)c(C(=O)CC2(O)C(=O)Nc3ccccc32)c(C)c1 (stereo not given)	none
O=C(/C(=C\N1CCCC1)c1nnnn1-c1ccccc1)c1ccccc1	none
O=S(=O)(c1ccccc1)c1ccc(S(=O)(=O)N2CCN(C3c4ccccc4-c4ccccc43)CC2)s1	Dicer inh 3.4
CC1(C)C2CCC13CS(=O)(=O)N1OC13C2 (stereo not given)	none
CCSc1sc(C(=O)OC)c(-c2ccc(Cl)cc2)c1C#N	none
CCOc1ccc(S(=O)(=O)N2c3ccc(C)cc3C(C)=CC2(C)C)cc1	Dicer inh 3.5
CCc1ccc2nc(Nc3ncc4c(n3)CC(c3ccco3)CC4=O)nc(C)c2c1 (stereo not given)	none
COc1ccc(C2NC(=O)c3c(sc4c3CCCC4)N2)cc1 (stereo not given)	none
CN1C(=O)C(O)(CC(=O)c2cccc(Br)c2)c2ccccc21 (stereo not given)	none
O=C(Nc1ccc(-c2nc3ncccc3o2)cc1)c1ccc([N+](=O)[O-])o1	none
O=C(CSc1nc2ccccc2[nH]1)Nc1ncccn1	none
COc1ccccc1-c1nc(SCC(=O)c2ccccc2)n[nH]1	none
COc1ccc(OC)c(S(=O)(=O)N2CCc3cc(OC)c(OC)cc3C2C)c1 (stereo not given)	none
Cn1c(=O)c2c(nc(OCc3ccc4c(c3)OCO4)n2Cc2ccc(Cl)cc2)n(C)c1=O	none
Cn1cnnc1SCCC(=O)Nc1ccccc1	none
CCN(CC)c1ccc(-n2cc3c(c2-c2ccc(C)cc2)c(=O)n(C)c(=O)n3C)cc1	none
Cc1onc(-c2c(Cl)cccc2Cl)c1C(=O)NNc1cccc(C(F)(F)F)n1	none
O=C(NC1=NCCS1)c1cc2ccccc2o1	Dicer inh 3.6
Cc1cc(C(=O)NN)nn1-c1c(Cl)cc(Cl)cc1Cl	none
CN(C)C(=O)N1CCN(S(=O)(=O)c2ccc(Cl)cc2)CC1	none
CC1=CC(C)C2(CO)COC(c3cccnc3)C1C2C (stereo not given)	none
COc1ccc(Cl)cc1NC(=O)C(=O)NCC1CCCO1 (stereo not given)	none
O=C1CCCC2=C1C(c1ccc(F)cc1)C1C(=O)c3ccccc3C1=N2 (stereo not given)	none
COc1cccc(C2Nc3ccccc3NC3=C2C(=O)CC(c2cccs2)C3)c1 (stereo not given)	Dicer inh 3.4
CC1/C=C/C=C/CC/C=C/C=C/C=C/C=C/C(O[C@@H]2O[C@H](C)[C@@H](O)[C@H](N)[C@@H]2O)CC(O)C(C(=O)O)C(O)CC(=O)CC(O)C(O)CCC(O)CC(O)CC(O)CC(=O)OC(C)C(C)C1O (stereo not given in full)	none
S=C(N/N=C/c1cccc2ccccc12)Nc1c(Cl)cccc1Cl	none
N#CCCN(Cc1ccncc1)C(=O)c1sc2ccccc2c1Cl	none
Cc1c(-c2ccc(-c3ccccc3F)cc2)nc2ccc(F)cc2c1C(=O)O	none
C=CCn1c(NCc2ccccc2OC)nc2ccccc21	none
c1ccc(-c2cn3nc(-c4cccs4)sc3n2)cc1	none
CN1CCc2c(sc3c2C(=O)NC(c2ccc(-c4ccc(F)cc4)o2)N3)C1 (stereo not given)	none
O=C(O)c1ccc(Cn2cccn2)o1	none
Cn1c(=O)n(CCCOc2ccc(Cl)cc2)c2ccccc21	none
O=C1c2ccccc2-c2ccc(C(=O)N3CCOCC3)cc21	Dicer inh 4.1
CN(C)CCS(C)(=O)=O	none
CCn1c(C(C)Oc2ccc(Cl)cc2)n[nH]c1=S (stereo not given)	none
CCOc1ccc(Oc2nc(NCC(C)C)nc(N3CCOCC3)n2)nn1	Dicer inh 5.8
O=C(Cn1cnc2c(cnn2-c2ccccc2)c1=O)c1ccc(Cl)cc1	none
Cc1nnc(SCc2ccccc2Cl)[nH]c1=O	Dicer inh 3
NC(=O)c1ccc(CC(=O)c2ccc(Cl)cc2)cc1	none
O=C(O)CSCC(=O)Nc1ccccn1	none
CN1c2ccccc2C(=O)/C(=C/N=S(C)(C)=O)S1(=O)=O	none
O=C(Nc1ccc(OC(F)(F)F)cc1)c1c(-c2ccccc2)nnc2ccccc12	Dicer inh 29
CN(C)/C=C/C(=O)c1cc(F)cc(F)c1O	none
CCOC(=O)c1ccc2c3c(onc13)-c1ccccc1C2=O	none
Cc1sc2nc(-c3ccc(N4C(=O)CCC4=O)cc3)oc(=O)c2c1C	none
O=C1CC(NCCCN2CCN(c3ccc(F)cc3)CC2)C(=O)N1c1ccc(Cl)cc1 (stereo not given)	none
FC(F)(F)c1ccc(-c2nnc(SCc3c(Cl)cccc3Cl)s2)nc1	none
CCOC(=O)C1=C(C)NC2=C(C(=O)CC(c3cccs3)C2)C1c1ccc(F)cc1 (stereo not given)	none
COc1ccc(S(=O)(=O)Nc2sccc2C#N)cc1	none
CCNc1[nH]c(=S)nc2sc3c(c12)CCN(C)C3	none
COc1ccc(/C=N/NC(=O)Cn2nc(-c3ccccc3)c(-c3ccccc3)nc2=O)cc1	none
COc1ccc(C(=O)/C=C2\SC(=O)C(=O)N2c2ccccc2)cc1	none
COc1ccc(OC)c(CN2CCN(Cc3c[nH]c4ccccc34)CC2)c1	none
Cc1cc(NC(=O)CSc2nc(-c3ccccc3)c(C#N)c(=O)[nH]2)no1	none
O=C(O)CN1C(=O)c2cccc3cc([N+](=O)[O-])cc(c23)C1=O	none
N#Cc1ccc(-c2nc3ccccc3c(=O)[nH]2)cc1	none
O=C(NCCO)c1cc2ccccc2c(=O)s1	Dicer inh 3.8
CC1(C)CC(=O)c2cnc(N3CCN(Cc4ccc5c(c4)OCO5)CC3)nc2C1	none
O=c1c2cnn(-c3ccccc3)c2nnn1/N=C/c1ccc(OCc2ccccc2)cc1	none
c1ccc(CN2CCC(Nc3ncnc4scc(-c5ccccc5)c34)CC2)cc1	none
